The test system of assay [1] is Wnt5a (protein binding on small-molecule microarray). In words: small molecules binding Wnt5a protein – biophysical, small-molecule microarray, 635/667 nm fluorescence, primary screen (AID 1142).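 Further: fluorescence read at 667 nm with signal to noise per printed feature.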 The conditions noted are these: 635 nm fluorescence, higher = more signal.
Assay [2] in a line: ATP-based viability of Huh7 replicon cells – cell-based, CellTiter-Glo luminescence, basal, 48 h, cytotoxicity control for HCV replication inhibitor project, primary screen (AID 1143).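 Further: Huh7 hepatoma cells carrying a hepatitis C replication reporter with no stimulus; test concentration not given here.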 The conditions noted are these: higher = more signal, called active from +8 up or from −8 down. In general terms: In antiviral work, replicon cells carry a viral genome segment that copies itself.

A short description of assay [3]: basal CRE-LacZ reporter activity in PC12 – cell-based, unstimulated, primary screen (AID 1145). The conditions noted are these: no forskolin, luminescence, 4.5 h, higher = more signal, called active from +8 up or from −8 down.
A short description of assay [4]: forskolin-driven CRE-LacZ activity in PC12 – cell-based, CRE-LacZ reporter, forskolin-stimulated, primary screen (AID 1146).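 Further: PC12 cells with 6xCRE LacZ reporter stimulated by forskolin 10 µM; beta-galactosidase reporter signal reflecting CREB driven transcription.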 The conditions noted are these: luminescence, 4.5 h, higher = more signal, called active from +8 up or from −8 down.
Assay [5] concerns the target Streptavidin (Streptomyces avidinii) (UniProt P22629). In words: compounds binding control protein streptavidin – biophysical, small-molecule microarray, 635/667 nm fluorescence, artefact control for SMM compound annotation, primary screen (AID 1147).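 Further: signal reflects streptavidin binding to arrayed compounds as a control protein.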 The conditions noted are these: higher = more signal.
The nature of assay [6]: probe aInhba binding on compound microarray – biochemical, small-molecule microarray, 635/667 nm fluorescence, primary screen (AID 1148).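 Further: score merges 667nm spot fluorescence with signal-to-noise for antibody binding to printed compounds.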 The conditions noted are these: higher = more signal.
In assay [7] the target is Torsin-1A (Homo sapiens) (UniProt O14656). In words: TOR1A wild-type binding on microarray – cell lysate, small-molecule microarray, lysate, 635/667 nm, primary screen (AID 1149). The conditions noted are these: COS7 hTOR1A-WT lysate, 635 nm fluorescence, higher = more signal.
Chain of Torsin-1A (Homo sapiens) (O14656 whole entry, looked up): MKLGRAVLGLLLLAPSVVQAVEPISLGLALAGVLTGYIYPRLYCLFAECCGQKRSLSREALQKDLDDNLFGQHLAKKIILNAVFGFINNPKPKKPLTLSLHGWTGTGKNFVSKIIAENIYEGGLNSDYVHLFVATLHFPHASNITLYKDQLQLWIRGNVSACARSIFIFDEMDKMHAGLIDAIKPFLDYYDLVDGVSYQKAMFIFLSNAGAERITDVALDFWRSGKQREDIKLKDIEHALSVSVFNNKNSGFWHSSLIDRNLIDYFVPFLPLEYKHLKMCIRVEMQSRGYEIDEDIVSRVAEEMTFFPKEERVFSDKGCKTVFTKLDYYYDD
The target is the same in assay [8]. In words: torsin A mutant lysate binding on microarrays – cell lysate, small-molecule microarray, COS7 lysate, 635/667 nm fluorescence, primary screen (AID 1150).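 Further: score pools 667 nm emission and signal to noise measuring lysate protein binding.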 The conditions noted are these: COS7 hTOR1A mutant lysate, 635 nm fluorescence, higher = more signal.
Assay [9] has as its system Sonic hedgehog protein (Shh). In words: Sonic hedgehog microarray binding compounds – biochemical, small-molecule microarray, 635/667 nm fluorescence, primary screen (AID 1151).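 Further: Shh protein binding to compounds spotted on small-molecule microarray slides; score combines spot fluorescence intensity with signal-to-noise across triplicate slides.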 The conditions noted are these: 635 nm fluorescence, higher = more signal.
Assay [10] is described as follows: optical density shifts of acrAB sulA E. coli – strain DRC41, OD650, 48 h, E. coli filamentation inducer project, primary screen (AID 1152).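 Further: E. coli MC1000 strain DRC41 lacking acrAB efflux pump and sulA.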 The conditions noted are these: higher = more signal, called active from +8 up or from −8 down.
Assay [11] in a line: probe aLefty1 binding on compound microarray – biochemical, small-molecule microarray, 635/667 nm fluorescence, primary screen (AID 1153).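 Further: score merges spot fluorescence with signal-to-noise ratio from the scanned slide images.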 The conditions noted are these: higher = more signal.
The nature of assay [12]: plasmodial surface anion channel blockers, osmotic lysis – cell-based, P. falciparum Indochina, OD700, 1 h, primary screen (AID 1154). The conditions noted are these: P. falciparum Indochina infected RBC osmotic lysis, higher = more signal, called active from +8 up or from −8 down.
Assay [13] is described as follows: plasmodial surface anion channel blockers, osmotic lysis – cell-based, P. falciparum Indochina, OD700, 2 h, primary screen (AID 1155).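 Further: lysis reports solute entry through the parasite surface anion channel PSAC.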 The conditions noted are these: P. falciparum Indochina infected erythrocytes, higher = more signal, called active from +8 up or from −8 down.
Assay [14] is described as follows: changes in parasitized red cell lysis, either direction – P. falciparum Indochina, OD700, 3 h, PSAC antagonist project, primary screen (AID 1156). The conditions noted are these: P. falciparum-infected erythrocytes, osmotic lysis, higher = more signal, called active from +8 up or from −8 down.
Assay [15] in a line: plasmodial surface anion channel blockers, osmotic lysis – cell-based, P. falciparum Indochina, OD700, 18 h, primary screen (AID 1157). The conditions noted are these: P. falciparum Indochina infected erythrocytes, osmotic lysis OD700, 18 h; higher = more signal, called active from +8 up or from −8 down.
Assay [16] can be described thus: S6 kinase pathway phospho-S6 level changes – cell-based, A549, cytoblot, luminescence, serum-stimulated, primary screen (AID 1158).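 Further: serum-stimulated A549 lung adenocarcinoma cells; signal is phosphorylated S6 detected by cytoblot immunostaining with HRP secondary.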 The conditions noted are these: 5 h, higher = more signal.
Assay [17] addresses NADPH oxidase 2 (Homo sapiens) (UniProt P04839). Description: compounds shifting NOX2 Amplex Red fluorescence – cell-based, HEK293-NOX2, PMA-stimulated, NOX inhibitor project, primary screen (AID 1159). Further: test concentration not given here. The conditions noted are these: 45 min, higher = more signal, called active from +8 up or from −8 down.
The target of assay [18] is NADPH oxidase 4 (Homo sapiens) (UniProt Q9NPH5). In words: compounds shifting NOX4 Amplex Red fluorescence – cell-based, HEK293-NOX4, tetracycline-induced, NOX inhibitor project, primary screen (AID 1160). The conditions noted are these: HEK293-NOX4, Amplex Red H2O2 fluorescence, 45 min; higher = more signal, called active from +8 up or from −8 down.
Chain of NADPH oxidase 4 (Homo sapiens) (Q9NPH5 whole entry, looked up): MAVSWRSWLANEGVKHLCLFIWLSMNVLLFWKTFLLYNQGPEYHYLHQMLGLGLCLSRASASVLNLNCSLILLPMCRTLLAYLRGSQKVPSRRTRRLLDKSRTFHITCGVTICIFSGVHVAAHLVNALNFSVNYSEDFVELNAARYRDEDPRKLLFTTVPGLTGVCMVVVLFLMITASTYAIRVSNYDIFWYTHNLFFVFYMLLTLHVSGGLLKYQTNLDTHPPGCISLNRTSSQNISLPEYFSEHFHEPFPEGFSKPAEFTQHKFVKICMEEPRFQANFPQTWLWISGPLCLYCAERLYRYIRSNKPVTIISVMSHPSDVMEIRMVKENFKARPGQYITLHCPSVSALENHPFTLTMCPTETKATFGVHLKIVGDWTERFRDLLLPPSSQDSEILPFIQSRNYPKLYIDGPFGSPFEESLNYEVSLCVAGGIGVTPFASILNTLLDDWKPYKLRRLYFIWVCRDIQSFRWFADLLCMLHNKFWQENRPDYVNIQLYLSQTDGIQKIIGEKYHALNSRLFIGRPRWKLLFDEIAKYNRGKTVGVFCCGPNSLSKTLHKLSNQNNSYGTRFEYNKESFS
Assay [19] concerns the target NADPH oxidase 5 (Homo sapiens) (UniProt Q96PH1). Description: compounds shifting NOX5 Amplex Red fluorescence – cell-based, HEK293-NOX5, NOX inhibitor project, primary screen (AID 1161). The conditions noted are these: HEK293-NOX5, ionomycin, 45 min, higher = more signal.
A short description of assay [20]: compound effects on lung adenocarcinoma cell viability – A549, calcein-AM fluorescence, 48 h, basal, profiling panel (AID 1162). Further: test concentration not given here. The conditions noted are these: higher = more signal.

Calls of active or inactive are those of the source.

Chain of NADPH oxidase 5 (Homo sapiens) (Q96PH1 whole entry, looked up): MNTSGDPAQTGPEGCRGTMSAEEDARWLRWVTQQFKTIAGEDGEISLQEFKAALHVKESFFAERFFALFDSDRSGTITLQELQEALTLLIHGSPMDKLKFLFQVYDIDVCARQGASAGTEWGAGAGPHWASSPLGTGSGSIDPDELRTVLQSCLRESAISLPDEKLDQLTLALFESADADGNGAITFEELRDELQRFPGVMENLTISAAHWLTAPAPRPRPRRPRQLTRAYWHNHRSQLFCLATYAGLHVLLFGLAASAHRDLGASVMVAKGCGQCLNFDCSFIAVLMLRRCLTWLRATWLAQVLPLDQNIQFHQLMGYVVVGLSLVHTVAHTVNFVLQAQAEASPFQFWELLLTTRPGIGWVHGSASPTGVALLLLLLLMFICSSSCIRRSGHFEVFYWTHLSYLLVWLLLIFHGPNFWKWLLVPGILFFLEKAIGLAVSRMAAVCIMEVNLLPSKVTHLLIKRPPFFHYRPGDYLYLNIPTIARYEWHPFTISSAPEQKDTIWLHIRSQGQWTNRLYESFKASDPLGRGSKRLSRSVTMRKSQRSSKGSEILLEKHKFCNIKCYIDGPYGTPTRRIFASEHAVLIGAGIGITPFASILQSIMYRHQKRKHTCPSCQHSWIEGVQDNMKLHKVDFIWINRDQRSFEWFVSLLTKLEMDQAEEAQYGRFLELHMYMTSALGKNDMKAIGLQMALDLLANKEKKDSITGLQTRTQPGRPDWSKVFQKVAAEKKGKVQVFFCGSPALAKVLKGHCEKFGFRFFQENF
Chain of Streptavidin (Streptomyces avidinii) (P22629 whole entry, looked up): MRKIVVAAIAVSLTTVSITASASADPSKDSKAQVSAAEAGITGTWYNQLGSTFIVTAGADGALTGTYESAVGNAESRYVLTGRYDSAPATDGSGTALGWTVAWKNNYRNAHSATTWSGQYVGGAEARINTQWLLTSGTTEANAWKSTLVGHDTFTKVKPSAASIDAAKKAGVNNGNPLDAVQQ
Chain of NADPH oxidase 2 (Homo sapiens) (P04839 whole entry, looked up): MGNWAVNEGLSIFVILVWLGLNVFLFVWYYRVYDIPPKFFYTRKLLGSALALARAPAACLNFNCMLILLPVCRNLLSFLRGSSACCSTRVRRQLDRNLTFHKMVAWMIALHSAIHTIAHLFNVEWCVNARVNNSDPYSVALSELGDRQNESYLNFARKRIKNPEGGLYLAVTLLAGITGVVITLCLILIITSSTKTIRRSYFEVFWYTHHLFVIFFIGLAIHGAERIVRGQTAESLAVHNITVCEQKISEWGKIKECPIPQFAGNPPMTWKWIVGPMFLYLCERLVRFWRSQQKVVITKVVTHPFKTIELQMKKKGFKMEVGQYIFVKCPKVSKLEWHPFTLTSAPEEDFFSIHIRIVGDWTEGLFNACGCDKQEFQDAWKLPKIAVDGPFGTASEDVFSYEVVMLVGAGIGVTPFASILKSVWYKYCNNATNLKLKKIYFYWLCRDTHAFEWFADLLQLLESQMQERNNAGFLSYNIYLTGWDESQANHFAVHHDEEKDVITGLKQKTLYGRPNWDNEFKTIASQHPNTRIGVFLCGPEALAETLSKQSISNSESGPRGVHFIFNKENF

As for `NC(=O)N1C(=O)C2C(C1=O)C1C=C(c3ccc(CO)cc3)C2C(C2CC2)N1Cc1cc2c(cc1Br)OCO2` (stereo not given), the composite z-score in assay [1] turned out to be 0.0262; in assay [5], 0.368; in [6] it was 0.134; in [7] it was 0.32; in assay [8] it was 0.127; in assay [9] it was 1.39. For the same compound, in assay [11], the composite z-score was 0.0671. Also, the z-score in [2] was -1.15 (inactive); in assay [3] it was 7.31 (inactive); in assay [4] it was -1.34 (inactive); in assay [10], 0.737 (inactive); in assay [12], 14.4 (active); in assay [13], 0.537 (inactive). The z-score in assay [14] was -0.429 (inactive); in assay [15], -1.43 (inactive); in assay [16], 0.215; in [17], 2.92 (inactive); in [18], 1.48 (inactive); in assay [19], -0.201. For the same compound, the z-score in assay [20] is 0.485.
Regarding `O=C(O)[C@H]1C[C@H]2C(=O)N[C@@H](Cc3ccccc3)C(=O)N2[C@H]1c1ccc(O)cc1`, the composite z-score is 0.0525 in assay [1]; -0.0681 in assay [5]; 0.0228 in assay [6]; 0.563 in [7]; 0.458 in [8]; 1.24 in [9]. Also, the composite z-score in [11] was -0.0162. Moreover, the z-score is -0.423 (inactive) in assay [2]; 0.826 (inactive) in assay [3]; -0.83 (inactive) in assay [4]; 0.763 (inactive) in assay [10]; 2.03 (inactive) in assay [12]; -0.0251 (inactive) in assay [13]. The z-score in assay [14] is -7.14 (inactive); in assay [15], -0.139 (inactive); in assay [16] it was 0.432; in assay [17], 1.53 (inactive); in [18], 1.42 (inactive); in assay [19], 2.01. The z-score in [20] was -0.315.
As to `C=C(C1=CCN(S(=O)(=O)c2ccc(C)cc2)C1)[C@@H](OC(C)=O)[C@@H]1CCCN1S(=O)(=O)c1ccccc1[N+](=O)[O-]`, the composite z-score was 0.0375 in assay [1]; -1.05 in assay [5]; -0.128 in [6]; -0.499 in assay [7]; -0.406 in [8]; 0.706 in assay [9]. In assay [11], this compound showed a composite z-score of -0.109. The z-score in [2] was -4.37 (inactive); in [3] it was 2.02 (inactive); in assay [4] it was -1.11 (inactive); in [10], 2.47 (inactive); in assay [12], 26.3 (active); in assay [13] it was 17 (active). The z-score is 0.77 (inactive) in [14]; 0.623 (inactive) in [15]; 0.993 in assay [16]; 0.0272 (inactive) in assay [17]; -1.36 (inactive) in assay [18]; 0.69 in assay [19]. In addition, the z-score in assay [20] was -0.498.
Turning to `COCCOC(=O)N1C(=O)[C@@]2(c3cc(C#CC4(O)CCCCCC4)ccc31)[C@H](c1ccc(O)cc1)N1[C@H](c3ccccc3)[C@H](c3ccccc3)OC(=O)[C@H]1[C@@H]2C(N)=O`, the composite z-score in assay [1] was found to be 0.496; in [5], 0.629; in assay [6] it was 0.101; in assay [7] it was 0.0241; in assay [8], 0.497; in assay [9], 1.22. The same compound returned a composite z-score in [11] of 0.181. Further, the z-score was -2.03 (inactive) in [2]; -0.168 (inactive) in [3]; -0.304 (inactive) in assay [4]; 1.91 (inactive) in assay [10]; 1.14 (inactive) in assay [12]; -1.24 (inactive) in [13]. Besides, the z-score is -1.54 (inactive) in assay [14]; -2.13 (inactive) in [15]; 0.736 in assay [16]; 1.97 (inactive) in [17]; 0.751 (inactive) in [18]; 1.29 in assay [19]. The z-score in assay [20] is 0.0692.
`COc1ccc([Si](C)(C)[C@H]2[C@H](CC(=O)N(CCO)Cc3ccccc3)O[C@@]3(C(=O)N(Cc4ccc(N5CCC5=O)cc4)c4ccccc43)[C@@H]2C)cc1`: the composite z-score is -0.161 in [1]; -0.161 in assay [5]; -0.128 in assay [6]; 0.162 in assay [7]; 0.294 in assay [8]; 0.407 in [9]. This compound registered a composite z-score in [11] of -0.188. In addition, the z-score in assay [2] was -2.68 (inactive); in assay [3] it was 1.82 (inactive); in assay [4], -0.316 (inactive); in assay [10] it was 1.33 (inactive); in assay [12], 27.1 (active); in assay [13] it was 21.7 (active). Further, the z-score is 0.241 (inactive) in assay [14]; 2.17 (inactive) in assay [15]; 1.39 in assay [16]; 0.946 (inactive) in [17]; 1.25 (inactive) in assay [18]; 2.96 in [19]. For the same compound, in assay [20], the z-score is -0.0126.
Turning to `COc1ccc([Si](C)(C)[C@@H]2[C@@H](CCn3cc([C@H](O)c4ccccc4)nn3)O[C@]3(C(=O)N(C)c4c(Br)cc(C)cc43)[C@H]2C)cc1`, the composite z-score in assay [1] was 0.17; in assay [5], -0.541; in assay [6], 0.0659; in [7], 0.722; in assay [8], -0.0682; in assay [9] it was 0.658. The same compound registered a composite z-score in assay [11] of -0.279. Also, the z-score in [2] is -6.27 (inactive); in assay [3], 8.24 (active); in assay [4], -1.37 (inactive); in assay [10], 3.5 (inactive); in assay [12], 26.4 (active); in [13], 15.1 (active). In addition, the z-score in assay [14] is 0.547 (inactive); in assay [15], 0.083 (inactive); in [16] it was 2.34; in assay [17] it was 1.04 (inactive); in assay [18], 0.593 (inactive); in assay [19], 0.231. Besides, the z-score in assay [20] was -1.72.
With `CCCNC(=O)[C@@]1(Sc2ccc(C)cc2)CC(=O)N(Cc2cc(C(F)(F)F)cc(C(F)(F)F)c2)[C@@H]1c1ccc(CO)cc1I`, the composite z-score in assay [1] was 0.0758; in assay [5], -0.179; in assay [6], 0.172; in assay [7], -0.365; in [8], 0.0283; in [9], 0.158. In assay [11], this compound displayed a composite z-score of 0.114. Besides, the z-score in [2] was -3.48 (inactive); in assay [3], 0.0279 (inactive); in assay [4] it was -1.35 (inactive); in assay [10], 3.98 (inactive); in [12], 2.98 (inactive); in assay [13], 0.438 (inactive). For the same compound, the z-score in assay [14] was -0.436 (inactive); in [15] it was -0.191 (inactive); in [16], 4.1; in assay [17] it was 1.32 (inactive); in assay [18], -1.29 (inactive); in [19], 1.37. In [20], the z-score is 2.5.
For the compound `C=CC[C@@H](OC(=O)Nc1ccc(SC)cc1)c1ccc(OCCO)cc1`, the composite z-score in [1] was -0.248; in assay [5], -0.761; in [6], -0.202; in assay [7] it was 1.76; in [8], 0.972; in assay [9], 0.43. Further, in assay [11], the composite z-score turned out to be 0.197. Also, the z-score was -0.89 (inactive) in [2]; 14.4 (active) in [3]; -0.595 (inactive) in [4]; -0.0217 (inactive) in assay [10]; 27.1 (active) in assay [12]; 18.6 (active) in assay [13]. The z-score was 0.616 (inactive) in assay [14]; -0.016 (inactive) in assay [15]; -0.506 in [16]; -2.02 (inactive) in assay [17]; -0.346 (inactive) in assay [18]; -2.26 in assay [19]. In addition, in assay [20], the z-score was 1.13.

Source of the values: PubChem BioAssay.
